# According to PubChem BioAssay (Tox21):
# Values joined by “and” are separate entries in the source; they are usually repeats but may differ in a detail not shown here. Equal entries are not always repeated. Inconclusive results are not listed. Active and inactive are the calls of the source. The call rests on the fitted dose curve; in most records, active means well fitted activation curve with a large enough effect in the repeat runs; inconclusive means weak or mixed curves; inactive means flat fitted curve, though single readings scatter.
# Experiment: A CellTox Green Cytotoxicity Assay to monitor cytotoxicity in HEK293 cells - 32 hour (AID 1224881); further: nearly all actives have a fitted effect of over 40% in size
# Settings: CellTox Green fluorescence; series mostly up to 76.8 µM; cytotoxicity increase: at the top concentration
# Description: National Center for Advancing Translational Sciences [NCATS]
# NIH Chemical Genomics Center [NCGC]
# U.S. Environmental Protection Agency [EPA]
# National Institutes of Environmental Health Sciences [NIEHS]
# National Toxicology Program [NTP]
# Cell-based models are critical for drug discovery. Determining the natural cytotoxic effects resulting from test compounds is an essential research activity. A CellTox Green Cytotoxicity Assay to monitor cytotoxicity in real time of continues cell culture during 40 hours of the compound treatment was used to screen Tox21 10K library compounds in Hek293 cells. CellTox Green Cytotoxicity Assay is a nonlytic, homogeneous, biofluorescent method to measure cytotoxicity in cell culture after experimental manipulation. The assay system uses a proprietary asymmetric cyanine dye that is excluded from viable cells but preferentially stains the dead cell's DNA. […] Viable cells produce no appreciable increases in fluorescence. Therefore, the fluorescence signal produced by the binding interaction with dead cell DNA is proportional to cytotoxicity.
# The mixture of Hek293 cell suspension and reagents were dispensed at 600cells/6 ul/well in 1536-well tissue culture treated black solid bottom plates using a Multidrop dispenser. After the assay plates were incubated at a 37 C/5% CO2 incubator for 5 hours, 23 nL of compounds dissolved in DMSO, positive and negative controls was transferred to the assay plate by a pintool work station. The plates were incubated at 37 C for 40 hours. The fluorescence intensity were measured at 0h, 8h, 16h, 24h, 32h and 40h time points using ViewLux plate reader during compound treatment.
# On the % scale 0 is the no-effect control and ±100 the full control effect; potency means the concentration at half of the fitted maximal effect.
Structure (SMILES),cytotoxicity increase,Potency
CCCCN(C)C,10.7% (inactive),–
c1cc[nH]c1,14.7% (inactive),–
CCCCCCCC/C=C\CCCCCCCC(=O)OCCOC(=O)CCCCCCC/C=C\CCCCCCCC,1.32% (inactive),–
CN1CCN(C2Cc3ccccc3Sc3ccc(Cl)cc32)CC1 (stereo not given),–,21.3 µM (active)
Brc1ccccc1-c1ccccc1,–,20.7 µM (active)
C[C@H]1O[C@@H](O[C@H]2[C@@H](O)C[C@H](O[C@H]3[C@@H](O)C[C@H](O[C@H]4CC[C@@]5(C)[C@H](CC[C@@H]6[C@@H]5C[C@@H](O)[C@]5(C)[C@@H](C7=CC(=O)OC7)CC[C@]65O)C4)O[C@@H]3C)O[C@@H]2C)C[C@H](O)[C@@H]1O,–,inactive
COc1ccccc1C=O,18.7% (inactive),–
CCc1cccc(C)c1,-4.79% (inactive),–
CCCCOc1ccc(C(=O)CCN2CCCCC2)cc1,–,19 µM (active)
O=C(O)CC(=O)O,-1.07% (inactive),–
Oc1c(Br)cc(Br)c2cccnc12,15.2% [at 35.3 µM] (inactive),–
COc1ccc2sc(C(=O)Nc3nnn[nH]3)c(OC(C)C)c2c1,-2.4% (inactive),–
CC1=CP(=O)(c2ccccc2)CC1 (stereo not given),-24.4% (inactive),–
ClC/C=C\CCl,-3.91% (inactive),–
c1ccc2c(c1)CCC2,-1.08% (inactive),–
Cc1oc(-c2ccccc2)nc1CCOc1ccc(C[C@H](Nc2ccccc2C(=O)c2ccccc2)C(=O)O)cc1,10.6% (inactive),–
COC(=O)[C@]1(C)CCC[C@@]2(C)[C@H]1CC=C1C=C(C(C)C)CC[C@@H]12,–,38.9 µM (active)
CC(=O)Oc1ccc(C2(c3ccc(OC(C)=O)cc3)C(=O)Nc3ccccc32)cc1,-18% [at 35.3 µM] (inactive),–
C/C=C/C(=O)Oc1c(CCCCCC(C)C)cc([N+](=O)[O-])cc1[N+](=O)[O-],–,38.9 µM (active)
Cc1cccc(N(C)C)c1,0.192% (inactive),–

Structure (SMILES),cytotoxicity increase,Potency
C=CC(=C)CCC=C(C)C,1.06% (inactive),–
Clc1ccc(C(c2ccccc2Cl)C(Cl)Cl)cc1 (stereo not given),6.23% [at 35.3 µM] (inactive),–
CCOC(=O)COc1ccc(C)cc1,-3.79% (inactive),–
CS(C)(=O)=O,–,19.5 µM (active)
Cc1cccc(C)c1NC(=O)CN1CCN(CCCC(c2ccc(F)cc2)c2ccc(F)cc2)CC1,–,19 µM (active)
O=C1NC2CCCCN2C12CCN(CCCN1c3ccccc3CCc3ccc(Cl)cc31)CC2 (stereo not given),–,21.3 µM (active)
Cc1ccc2ccc3cccc4ccc1c2c34,29.4% (inactive),–
CCCCCCCCCCCCCCCC,-11.5% (inactive),–
C=CC/C=C/C/C=C/C/C=C/C,13.2% (inactive),–
CC(C)N=C(N)/N=C(\N)Nc1ccc(Cl)cc1,-1.2% [at 35.3 µM] (inactive),–
CCCCCCCCCCCCOC(=O)c1cc(O)c(O)c(O)c1,–,48.8 µM (active) and 49 µM (active)
O=C1C=CC(=O)N1c1ccccc1,–,11 µM (active)
CN(C)CCN1CCOCC1,3.66% (inactive),–
CN1CN(C)CN(C)C1,3.58% (inactive),–
COc1ccc(-n2nc(CCC(=O)N(C)O)cc2-c2ccc(Cl)cc2)cc1,-9% [at 35.3 µM] (inactive),–
Clc1cc(Cl)c(-c2c(Cl)c(Cl)cc(Cl)c2Cl)cc1Cl,-18.7% [at 35.3 µM] (inactive),–
CC(=O)Oc1ccc(C2(c3ccc(OC(C)=O)cc3)Oc3ccccc3NC2=O)cc1,-7.58% [at 35.3 µM] (inactive),–
CC(C)c1ccccc1N,4.92% (inactive),–
CCN(CC)CCNc1ccc(CO)c2sc3ccccc3c(=O)c12,17% [at 35.3 µM] (inactive),–
CN(C)CCCN1c2ccccc2CCc2ccccc21,18.6% [at 35.3 µM] (inactive),–
